# Source: PubChem BioAssay (University of Kansas High Throughput Screening Laboratory)
# Most compounds without a hit are left out; they make up all but 3.6% or so of the library.
# Pf apPOL block: Pf-apPOL DNA polymerase inhibition; Recombinant Pf-apPOL, molecular beacon fluorescence, 1.5 h; inhibition, % at 10 µM; 210,000 compounds, 0.25% hits
# mHTT-CaM PPI inh: inhibitors of human mutant huntingtin-calmodulin interaction; 190,000 compounds, 3.6% hits; AID 1671202; AlphaScreen His-mHTT/GST-CaM binding, luminescence; inhibition, % at 15 µM; P42858;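 further: 0% = both proteins with DMSO and 100% = one protein alone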
# Starred values were filed as active, the others as inactive; i = inactive; / = no result shown. No stated cut-off is given here; in the data, active means inhibition above about 50%; inactive means the rest.
SMILES,Pf apPOL block,mHTT-CaM PPI inh
COc1cccc(-n2ccnc2N2CCN(C(=O)c3ccc(F)c(F)c3)CC2)c1,18,54*
O=C(N/C(=C\c1cccc([N+](=O)[O-])c1)c1nc2ccccc2[nH]1)c1ccccc1,-2,10
CCOC(=O)c1ccccc1NC(=O)N1CC2CCCN2c2ccccc21 (stereo not drawn),-1,68*
COc1ccc(OC)c(Nc2ncc3c(n2)CCN(Cc2cccc(F)c2F)C3)c1,-2,17
Cc1nn(S(=O)(=O)c2cccc([N+](=O)[O-])c2)c(C)c1Br,4,6
Cc1nc(Nc2ccccn2)sc1C(=O)N1CCc2ccccc2C1,1,26
COCn1c(COc2cc(C)ccc2C(C)C)nc2ccccc21,-4,-23
Cc1ccc(C(=O)N2CCC(CCNS(=O)(=O)c3cccc4cccnc34)CC2)cc1,-1,62*
Cc1c(NC(=O)Cc2c(C(=O)O)[nH]c3ccc(Cl)cc23)cccc1[N+](=O)[O-],-3,6
O=C1CCCC2=C1C(c1cc([N+](=O)[O-])ccc1O)C1=C(CCCC1=O)N2,-8,-1
Cc1ccc(-n2nc3c(c2NC(=O)/C=C/c2ccccc2)CSC3)cc1,9,45
CCOC(=O)N1CCN(CC(O)COc2ccccc2C(C)=O)CC1 (stereo not drawn),-4,-16
Cc1ccc(NC(=O)CC2Sc3ccc(C(F)(F)F)cc3NC2=O)c(C)c1 (stereo not drawn),-1,0
Cc1nn(C)c2nc(Cl)c(-c3ccc(Cl)cc3)nc12,-6,-4
Cc1ccc(C(=O)N2CCc3nc4cc(-c5ccccc5)[nH]n4c(=O)c3C2)cc1F,0,1
c1ccc(-c2csc(NCc3ccco3)n2)cc1,-9,24
O=C(Nc1cc(F)ccc1F)N1CCC2(CC1)Nc1cc(F)ccc1-n1cccc12,-12,59*
CCOc1ccc(N=C(NN)c2ccc3ccccc3n2)cc1,-7,56*
CC(=O)N1CCc2nc3cc(-c4ccccc4Cl)[nH]n3c(=O)c2C1,2,-2
O=C1CC(c2ccccc2)CC2=C1C(c1ccccc1C(F)(F)F)Nc1ccccc1N2 (stereo not drawn),-4,19
O=C(CCc1ccccc1)N1CCc2c(nc3cc(-c4ccccc4)[nH]n3c2=O)C1,8,72*
Cn1nc(C(=O)NCc2ccc(F)cc2)c2c1CCN(C(=O)C1CC1)C2,-8,29
CCN(CC)C(=O)c1csc(-c2ccc(OC)cc2F)n1,-8,-7
CC(C)CC1C(=O)N(Cc2cn(Cc3ccco3)nn2)CCS(=O)(=O)N1Cc1ccc(-c2cccc(N(C)C)c2)cc1 (stereo not drawn),-4,68*
O=C(CC1(O)C(=O)N(Cc2ccc(Cl)cc2)c2ccccc21)c1cccnc1 (stereo not drawn),-2,25
SMILES,Pf apPOL block,mHTT-CaM PPI inh
N/C(=N\OC(=O)COc1ccccc1)c1ccc(Br)cc1,-7,i
CCN(CC)S(=O)(=O)c1ccc(-c2csc(=Nc3ccc(C)cc3)n2C)cc1,-9,-1
CN1CCN(Cc2c(O)ccc3c2OC(=Cc2c[nH]c4ccccc24)C3=O)CC1,-10,-1
CC(=O)C(Sc1nnc(NC(=O)C2CC(=O)N(c3ccccc3)C2)s1)C(=O)N(C)C (stereo not drawn),4,-7
CC(C)(C)N=C1Nc2ccccc2NC12CCCN(C(=O)c1cccc(F)c1)C2 (stereo not drawn),4,15
Cc1ccc(C(=O)N2CCC3(CC2)NC(=O)c2ccc(F)cc2N3C)c(C)c1,-2,0
Cc1ccc(C(=O)ONC(=Nc2ccccc2C)c2nonc2N)cc1,-3,3
CCOc1ccccc1C(=O)N1CCC(CCOC)CC1,67*,-4
O=C(O)CCC(=O)Nc1ccccc1Br,-10,-3
CCC(C)c1ccccc1OCC(O)CNC(C)(C)C (stereo not drawn),-7,-6
Cc1ccc(NS(=O)(=O)c2cccc3c2C(=O)c2ccccc2C3=O)c(C)c1,-5,57*
C=CCN1C(=O)NOC(N)=C1C#N,/,2
CC(C)(C)c1ccc(OCC(O)CN2CCN(CCO)CC2)cc1 (stereo not drawn),0,0
COc1ccc(Cc2nnc(NC(=O)Nc3cccs3)o2)cc1,-1,54*
Cc1oc(C2CCN(C(=O)c3ccco3)CC2)nc1C(=O)N1CCCCC1,-5,-2
O=S(=O)(NCc1ccccc1Cl)c1c[nH]c2ncccc12,0,-11
Cc1cc(Cl)ccc1NC(=O)CN1CCN(Cc2ccc3c(c2)OCO3)CC1,-7,54*
O=C1OC(c2ccc(F)cc2)=N/C1=C\c1cccc(F)c1,5,7
Cc1ccc(C2=N/C(=C\c3ccc(F)cc3)C(=O)O2)cc1,-2,0
COc1cc(/C=C2\Sc3ccccc3C2=O)cc2sc(=O)oc12,0,13
Cc1ccc(C)c(C2CC(c3ccc(F)cc3)=NN2C(=O)CN2CCOCC2)c1 (stereo not drawn),2,50*
Cc1ccc(C2C3=C(CCCC3=O)N=C3c4ccccc4C(=O)C32)cc1 (stereo not drawn),4,59*
COc1ccccc1NS(=O)(=O)c1ccc2[nH]c3c(c2c1)CCCC3,-1,81*
O=C(NCCc1csc(-c2ccccc2)n1)C1CCCN1C(=O)C1CCCC1 (stereo not drawn),-4,-8
COc1ccc(-c2noc(-c3ccc(NCCCc4ccccc4)nc3)n2)cc1,1,-8
SMILES,Pf apPOL block,mHTT-CaM PPI inh
COc1cc(NC(=O)c2cccc([N+](=O)[O-])c2C)cc(OC)c1,1,-1
NS(=O)(=O)c1ccc2c(c1)C1C=CCC1C(C1CC=CCC1)N2 (stereo not drawn),-3,95*
COc1ccc(C=C2Oc3c(ccc4c3CN(c3ccc5c(c3)OCO5)CO4)C2=O)cc1OC,6,59*
COc1ccc(S(=O)(=O)NC2CCCCCC2)cc1Br,-4,-20
Cc1ccc(NC(=O)N2CC3CCCN3c3ccccc32)cc1 (stereo not drawn),-3,59*
Cc1ccc2nc(NC(=O)CSc3ccc4nnc(-c5ccccn5)n4n3)sc2c1,5,80*
CCCCC(=O)NC(c1ccccc1)c1cc(Cl)c2cccnc2c1O (stereo not drawn),11,22
O=c1[nH]c(CN2CCCCC2)nc2c1oc1ccccc12,69*,4
CCOc1ccc(-c2c(C)sc(=NCCO)n2-c2ccccc2)cc1,2,43
CC(C)n1nccc1-c1nnc(NC(=O)C(C)(C)Oc2ccc(Cl)cc2)o1,-227,66*
Cc1ccc(NC(=O)C(F)F)c(Cl)c1,-5,-9
COc1ccc(NC(=O)c2cc3cccc(OC)c3oc2=O)c(OC)c1,100*,2
CC1(C)CC(=C2C(=O)c3ccccc3C2=O)C=C2c3ccccc3C(=O)C21 (stereo not drawn),0,65*
CC1C(=O)N(Cc2cn(Cc3ccco3)nn2)CCS(=O)(=O)N1Cc1ccc(-c2ccc(F)nc2)cc1 (stereo not drawn),1,25
Cc1cc2ccccc2c(=O)n1CC(=O)NCc1cccnc1,-3,2
Cc1ccc(Cl)cc1NC(=O)c1ccc(F)cc1,-2,-10
Cc1ccc(C)c(NC(=O)CN2CCc3ccccc3C2C(=O)N2CCC(C)CC2)c1 (stereo not drawn),-6,12
